Laboratory results taken from PubChem BioAssay.
Active and inactive are the calls of the source. Unless noted, no rule for the calls is given here.

Columns and labels:
[1] = tested on: Wnt5a (protein binding on small-molecule microarray); assay: small molecules binding Wnt5a protein – biophysical, small-molecule microarray, 635/667 nm fluorescence, primary screen (AID 1142); conditions: 635 nm fluorescence, higher = more signal;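 also: fluorescence read at 667 nm with signal to noise per printed feature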
[2] = ATP-based viability of Huh7 replicon cells – cell-based, CellTiter-Glo luminescence, basal, 48 h, cytotoxicity control for HCV replication inhibitor project, primary screen (AID 1143); conditions: higher = more signal, called active from +8 up or from −8 down;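 also: Huh7 hepatoma cells carrying a hepatitis C replication reporter with no stimulus; test concentration not given here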
[3] = Pseudomonas biofilm growth suppression – PAO1 strain, BacTiter-Glo luminescence, LB-PBS, primary screen (AID 1144); conditions: P. aeruginosa PAO1 biofilm, 12 h, higher = more signal
[4] = basal CRE-LacZ reporter activity in PC12 – cell-based, unstimulated, primary screen (AID 1145); conditions: no forskolin, luminescence, 4.5 h, higher = more signal, called active from +8 up or from −8 down
[5] = forskolin-driven CRE-LacZ activity in PC12 – cell-based, CRE-LacZ reporter, forskolin-stimulated, primary screen (AID 1146); conditions: luminescence, 4.5 h, higher = more signal, called active from +8 up or from −8 down;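 also: PC12 cells with 6xCRE LacZ reporter stimulated by forskolin 10 µM; beta-galactosidase reporter signal reflecting CREB driven transcription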
[6] = target: Streptavidin (Streptomyces avidinii) (UniProt P22629); assay: compounds binding control protein streptavidin – biophysical, small-molecule microarray, 635/667 nm fluorescence, artefact control for SMM compound annotation, primary screen (AID 1147); conditions: higher = more signal;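 also: signal reflects streptavidin binding to arrayed compounds as a control protein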
Streptavidin (Streptomyces avidinii), sequence (P22629 whole entry, looked up): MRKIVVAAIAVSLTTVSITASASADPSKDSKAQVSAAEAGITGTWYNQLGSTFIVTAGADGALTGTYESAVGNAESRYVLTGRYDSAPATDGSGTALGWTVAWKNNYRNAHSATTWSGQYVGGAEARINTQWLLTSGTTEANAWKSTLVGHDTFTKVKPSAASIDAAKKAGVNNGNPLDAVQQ

[7] = probe aInhba binding on compound microarray – biochemical, small-molecule microarray, 635/667 nm fluorescence, primary screen (AID 1148); conditions: higher = more signal;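 also: score merges 667nm spot fluorescence with signal-to-noise for antibody binding to printed compounds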
Torsin-1A (Homo sapiens) [8] = target: Torsin-1A (Homo sapiens) (UniProt O14656); assay: TOR1A wild-type binding on microarray – cell lysate, small-molecule microarray, lysate, 635/667 nm, primary screen (AID 1149); conditions: COS7 hTOR1A-WT lysate, 635 nm fluorescence, higher = more signal
Torsin-1A (Homo sapiens), sequence (O14656 whole entry, looked up): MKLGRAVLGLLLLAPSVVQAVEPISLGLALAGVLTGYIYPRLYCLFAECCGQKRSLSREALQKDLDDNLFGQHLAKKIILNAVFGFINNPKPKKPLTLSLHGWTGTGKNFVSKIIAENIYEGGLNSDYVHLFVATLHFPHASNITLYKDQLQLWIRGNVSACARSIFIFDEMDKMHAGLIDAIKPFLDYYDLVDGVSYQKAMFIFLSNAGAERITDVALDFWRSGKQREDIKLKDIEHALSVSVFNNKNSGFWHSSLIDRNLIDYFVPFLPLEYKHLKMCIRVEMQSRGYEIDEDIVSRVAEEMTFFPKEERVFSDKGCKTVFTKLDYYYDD

Torsin-1A (Homo sapiens) [9] = target: Torsin-1A (Homo sapiens) (UniProt O14656); assay: torsin A mutant lysate binding on microarrays – cell lysate, small-molecule microarray, COS7 lysate, 635/667 nm fluorescence, primary screen (AID 1150); conditions: COS7 hTOR1A mutant lysate, 635 nm fluorescence, higher = more signal;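 also: score pools 667 nm emission and signal to noise measuring lysate protein binding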
[10] = tested on: Sonic hedgehog protein (Shh); assay: Sonic hedgehog microarray binding compounds – biochemical, small-molecule microarray, 635/667 nm fluorescence, primary screen (AID 1151); conditions: 635 nm fluorescence, higher = more signal;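 also: Shh protein binding to compounds spotted on small-molecule microarray slides; score combines spot fluorescence intensity with signal-to-noise across triplicate slides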
[11] = optical density shifts of acrAB sulA E. coli – strain DRC41, OD650, 48 h, E. coli filamentation inducer project, primary screen (AID 1152); conditions: higher = more signal, called active from +8 up or from −8 down;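 also: E. coli MC1000 strain DRC41 lacking acrAB efflux pump and sulA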
[12] = probe aLefty1 binding on compound microarray – biochemical, small-molecule microarray, 635/667 nm fluorescence, primary screen (AID 1153); conditions: higher = more signal;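 also: score merges spot fluorescence with signal-to-noise ratio from the scanned slide images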
[13] = plasmodial surface anion channel blockers, osmotic lysis – cell-based, P. falciparum Indochina, OD700, 1 h, primary screen (AID 1154); conditions: P. falciparum Indochina infected RBC osmotic lysis, higher = more signal, called active from +8 up or from −8 down
[14] = plasmodial surface anion channel blockers, osmotic lysis – cell-based, P. falciparum Indochina, OD700, 2 h, primary screen (AID 1155);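 also: lysis reports solute entry through the parasite surface anion channel PSAC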; conditions: P. falciparum Indochina infected erythrocytes, higher = more signal, called active from +8 up or from −8 down
[15] = changes in parasitized red cell lysis, either direction – P. falciparum Indochina, OD700, 3 h, PSAC antagonist project, primary screen (AID 1156); conditions: P. falciparum-infected erythrocytes, osmotic lysis, higher = more signal, called active from +8 up or from −8 down
[16] = plasmodial surface anion channel blockers, osmotic lysis – cell-based, P. falciparum Indochina, OD700, 18 h, primary screen (AID 1157); conditions: P. falciparum Indochina infected erythrocytes, osmotic lysis OD700, 18 h; higher = more signal, called active from +8 up or from −8 down
[17] = S6 kinase pathway phospho-S6 level changes – cell-based, A549, cytoblot, luminescence, serum-stimulated, primary screen (AID 1158); conditions: 5 h, higher = more signal;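 also: serum-stimulated A549 lung adenocarcinoma cells; signal is phosphorylated S6 detected by cytoblot immunostaining with HRP secondary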
[18] = target: NADPH oxidase 2 (Homo sapiens) (UniProt P04839); assay: compounds shifting NOX2 Amplex Red fluorescence – cell-based, HEK293-NOX2, PMA-stimulated, NOX inhibitor project, primary screen (AID 1159); conditions: 45 min, higher = more signal, called active from +8 up or from −8 down; also: test concentration not given here
NADPH oxidase 2 (Homo sapiens), sequence (P04839 whole entry, looked up): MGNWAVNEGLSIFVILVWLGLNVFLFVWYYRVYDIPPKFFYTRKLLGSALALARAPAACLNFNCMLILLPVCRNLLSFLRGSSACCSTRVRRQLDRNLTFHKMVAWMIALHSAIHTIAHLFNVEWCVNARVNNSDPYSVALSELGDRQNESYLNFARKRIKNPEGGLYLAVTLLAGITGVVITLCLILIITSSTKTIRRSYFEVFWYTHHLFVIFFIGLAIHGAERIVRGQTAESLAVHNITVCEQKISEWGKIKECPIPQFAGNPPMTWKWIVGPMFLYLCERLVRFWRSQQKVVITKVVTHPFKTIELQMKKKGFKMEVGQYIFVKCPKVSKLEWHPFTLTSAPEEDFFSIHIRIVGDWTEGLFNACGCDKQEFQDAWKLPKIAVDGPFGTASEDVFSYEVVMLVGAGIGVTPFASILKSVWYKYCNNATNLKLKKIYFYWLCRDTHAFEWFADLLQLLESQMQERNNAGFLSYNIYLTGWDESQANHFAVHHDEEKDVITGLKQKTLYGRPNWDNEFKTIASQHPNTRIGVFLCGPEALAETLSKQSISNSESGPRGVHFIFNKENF

[19] = target: NADPH oxidase 4 (Homo sapiens) (UniProt Q9NPH5); assay: compounds shifting NOX4 Amplex Red fluorescence – cell-based, HEK293-NOX4, tetracycline-induced, NOX inhibitor project, primary screen (AID 1160); conditions: HEK293-NOX4, Amplex Red H2O2 fluorescence, 45 min; higher = more signal, called active from +8 up or from −8 down
NADPH oxidase 4 (Homo sapiens), sequence (Q9NPH5 whole entry, looked up): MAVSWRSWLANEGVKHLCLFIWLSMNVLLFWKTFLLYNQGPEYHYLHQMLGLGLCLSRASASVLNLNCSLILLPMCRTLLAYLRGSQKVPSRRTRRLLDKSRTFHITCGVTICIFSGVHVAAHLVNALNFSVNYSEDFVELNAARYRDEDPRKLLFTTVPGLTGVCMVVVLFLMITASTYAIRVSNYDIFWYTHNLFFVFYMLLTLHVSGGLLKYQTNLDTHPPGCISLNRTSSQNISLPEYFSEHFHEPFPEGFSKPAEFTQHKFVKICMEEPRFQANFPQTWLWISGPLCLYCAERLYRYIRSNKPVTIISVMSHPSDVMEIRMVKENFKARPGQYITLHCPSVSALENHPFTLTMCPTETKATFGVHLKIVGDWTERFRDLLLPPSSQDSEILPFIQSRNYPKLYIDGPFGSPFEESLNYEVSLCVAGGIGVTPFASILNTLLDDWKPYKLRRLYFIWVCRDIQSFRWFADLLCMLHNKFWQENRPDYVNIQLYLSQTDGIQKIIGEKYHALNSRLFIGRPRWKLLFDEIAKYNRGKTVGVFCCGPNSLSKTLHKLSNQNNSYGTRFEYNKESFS

[20] = target: NADPH oxidase 5 (Homo sapiens) (UniProt Q96PH1); assay: compounds shifting NOX5 Amplex Red fluorescence – cell-based, HEK293-NOX5, NOX inhibitor project, primary screen (AID 1161); conditions: HEK293-NOX5, ionomycin, 45 min, higher = more signal
NADPH oxidase 5 (Homo sapiens), sequence (Q96PH1 whole entry, looked up): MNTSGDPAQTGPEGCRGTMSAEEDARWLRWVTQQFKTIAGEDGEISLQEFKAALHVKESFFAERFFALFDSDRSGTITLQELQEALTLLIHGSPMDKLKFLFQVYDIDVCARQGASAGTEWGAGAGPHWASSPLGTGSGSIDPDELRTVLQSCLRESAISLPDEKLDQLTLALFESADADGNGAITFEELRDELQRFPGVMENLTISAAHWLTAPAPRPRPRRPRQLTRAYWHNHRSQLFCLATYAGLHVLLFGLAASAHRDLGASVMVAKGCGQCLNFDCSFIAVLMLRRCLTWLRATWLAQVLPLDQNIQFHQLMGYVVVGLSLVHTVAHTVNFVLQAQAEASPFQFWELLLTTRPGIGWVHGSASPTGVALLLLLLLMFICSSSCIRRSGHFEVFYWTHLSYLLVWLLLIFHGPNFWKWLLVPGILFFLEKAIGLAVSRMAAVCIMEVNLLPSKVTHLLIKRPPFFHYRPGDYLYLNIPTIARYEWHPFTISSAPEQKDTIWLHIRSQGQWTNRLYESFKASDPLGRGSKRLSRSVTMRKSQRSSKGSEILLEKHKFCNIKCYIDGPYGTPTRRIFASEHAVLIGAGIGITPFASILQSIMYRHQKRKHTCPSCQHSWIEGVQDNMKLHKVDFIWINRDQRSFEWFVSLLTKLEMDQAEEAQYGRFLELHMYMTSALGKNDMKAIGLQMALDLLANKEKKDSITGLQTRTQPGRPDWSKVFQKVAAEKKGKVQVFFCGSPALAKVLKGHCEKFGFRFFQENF

| Structure (SMILES) | composite z-score [1] | z-score [2] | z-score [3] | z-score [4] | z-score [5] | composite z-score [6] | composite z-score [7] | composite z-score (Torsin-1A (Homo sapiens) [8]) | composite z-score (Torsin-1A (Homo sapiens) [9]) | composite z-score [10] | z-score [11] | composite z-score [12] | z-score [13] | z-score [14] | z-score [15] | z-score [16] | z-score [17] | z-score [18] | z-score [19] | z-score [20] |
| --- | --- | --- | --- | --- | --- | --- | --- | --- | --- | --- | --- | --- | --- | --- | --- | --- | --- | --- | --- | --- |
| CCCNC(=O)[C@@H]1c2ccccc2C(=O)N(C2CCCCC2)[C@H]1c1ccc(CO)cc1 | 0.15 | -0.64 (inactive) | -0.255 (inactive) | -0.062 (inactive) | -0.224 (inactive) | 0.573 | 0.0589 | -0.244 | 0.0805 | 0.573 | -0.401 (inactive) | 0.14 | 11 (active) | 0.867 (inactive) | 1.06 (inactive) | 0.72 (inactive) | -0.326 | 0.747 (inactive) | -0.201 (inactive) | -1.24 |
| COCCOC(=O)N1C(=O)[C@@]2(c3cc(C#CC4=CCCCC4)ccc31)[C@H](C(=O)NC[C@H](O)c1ccccc1)[C@H]1C(=O)O[C@H](c3ccccc3)[C@H](c3ccccc3)N1[C@@H]2c1ccccc1OCCO | 0.255 | -5.75 (inactive) | 0.423 (inactive) | 0.48 (inactive) | -0.99 (inactive) | 0.634 | 0.243 | 0.453 | 0.509 | 1.53 | -0.499 (inactive) | 0.705 | 3.23 (inactive) | 1.95 (inactive) | -0.032 (inactive) | 1.78 (inactive) | -0.178 | 1.53 (inactive) | 0.911 (inactive) | 1.2 |
| COc1ccc(-c2cc3c(c(-c4ccccc4)n2)[Si](C(C)C)(C(C)C)O[C@H]3c2ccccc2)cn1 | 0.436 | 0.0834 (inactive) | 0.0798 (inactive) | 0.0035 (inactive) | 0.411 (inactive) | -0.207 | -0.0403 | 0.363 | -0.0308 | 0.82 | -1.27 (inactive) | -0.147 | 1.71 (inactive) | 0.489 (inactive) | -0.479 (inactive) | -0.183 (inactive) | -0.442 | 0.601 (inactive) | 0.451 (inactive) | 0.929 |
| COC(=O)[C@@]1(Cc2ccc(OC)cc2)[C@H]2c3cc(C(=O)N(C)C)n(CCc4ccc(OC)c(Br)c4)c3C[C@H]2CN1C(=O)c1ccccc1 | 0.839 | -3.88 (inactive) | 0.28 (inactive) | 0.39 (inactive) | 0.0318 (inactive) | 1.95 | 0.993 | -0.242 | 0.733 | 0.116 | -1.52 (inactive) | 1.61 | 3.73 (inactive) | 1.39 (inactive) | 0.307 (inactive) | 1.35 (inactive) | -0.21 | -0.052 (inactive) | 0.493 (inactive) | 0.527 |
| O=C1OCC=C[C@H]2OC34C=CCN(Cc5ccccc5)C(=O)[C@H]3N(CCO)C(=O)[C@@H]4[C@@H]12 (stereo not given in full) | -0.744 | 0.154 (inactive) | -0.992 (inactive) | -1.31 (inactive) | -0.773 (inactive) | -1.09 | -0.307 | -2.02 | -0.768 | -0.722 | 2.41 (inactive) | -0.0104 | 0.286 (inactive) | -0.44 (inactive) | -1.32 (inactive) | -1.34 (inactive) | 0.262 | 1.53 (inactive) | 1.18 (inactive) | 1.75 |
| CCOC(=O)C1=CC[C@@H](c2ccc(-c3ccc(OCc4ccccc4)cc3)c(OC)c2)N(S(=O)(=O)c2ccc(C)cc2)[C@H]1c1ccccc1 | 0.0858 | -2.32 (inactive) | -1.05 (inactive) | -0.489 (inactive) | 0.1 (inactive) | 1.67 | 0.119 | 0.277 | 0.518 | 1.15 | -0.0232 (inactive) | 0.404 | 2.67 (inactive) | 1.86 (inactive) | 0.487 (inactive) | 1.22 (inactive) | -0.533 | 1.31 (inactive) | 0.643 (inactive) | 0.429 |
| CCc1cccc(NC(=O)O[C@H]2[C@H](OC(=O)Nc3ccccc3)[C@@H](OC(=O)Nc3ccccc3)[C@@H](OC)O[C@@H]2CO)c1 | 0.73 | -5.6 (inactive) | -0.944 (inactive) | 0.344 (inactive) | -1.9 (inactive) | 0.39 | 0.0785 | 2.73 | 0.896 | 1.72 | 0.172 (inactive) | 0.424 | 5.28 (inactive) | 1.13 (inactive) | -0.298 (inactive) | 0.667 (inactive) | 0.211 | -6.71 (inactive) | -1.24 (inactive) | -2.35 |
| Cc1ccc(S[C@]2(C(=O)NCCCN(C)C)CC(=O)N(Cc3ccccc3)[C@@H]2c2ccc(CO)cc2I)cc1 | -0.278 | -2.97 (inactive) | 0.831 (inactive) | 0.531 (inactive) | 2.84 (inactive) | -0.0112 | -0.0645 | -1.84 | -1.08 | -0.824 | -0.901 (inactive) | 0.374 | 8.39 (active) | 0.909 (inactive) | 1.94 (inactive) | 0.256 (inactive) | -0.0322 | -0.234 (inactive) | -1.63 (inactive) | 1.72 |
| COC(=O)Cn1c(C(=O)N2CCCC2)cc2c1C[C@H]1CN(C(=O)c3ccccc3)[C@@](Cc3ccccc3)(C(=O)OC)[C@@H]21 | -0.0963 | -0.259 (inactive) | -0.195 (inactive) | -0.572 (inactive) | -0.402 (inactive) | 0.344 | 0.158 | -0.531 | -0.0683 | -1.04 | -0.406 (inactive) | 0.257 | 1.54 (inactive) | 0.104 (inactive) | 0.16 (inactive) | 0.469 (inactive) | 0.136 | 0.489 (inactive) | 0.217 (inactive) | -2.54 |
| COC(=O)[C@@]1(Cc2ccccc2CN=[N+]=[N-])N=C(c2ccc(OCCCO)cc2)O[C@H]1c1ccccc1N=[N+]=[N-] | 0.54 | -3.9 (inactive) | -0.174 (inactive) | 2.28 (inactive) | -0.505 (inactive) | -0.104 | -0.0645 | -1.42 | -0.855 | 1.77 | -0.55 (inactive) | 0.495 | 26.8 (active) | 16.8 (active) | 1.76 (inactive) | 2.33 (inactive) | 0.166 | -1.2 (inactive) | 1.25 (inactive) | 0.841 |
